The text below walks through data of PubChem BioAssay (Tox21).

Assay [1] deals with Estrogen receptor beta (Homo sapiens) (UniProt Q92731). The assay can be described thus: qHTS assay to identify small molecule agonists of the estrogen receptor beta (ER-beta) signaling pathway (AID 1259377; active = well fitted activation curve with a large enough effect in the signal ratio in the repeat runs, not every such curve was filed as active; the % refers to the signal ratio). In a few lines: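 HEK293T ER-beta-UAS-bla; 2% charcoal-stripped FBS; cells pre-incubated 6 hr, compound 16 hr, 37C/5% CO2; LiveBLAzer B/G FRET substrate 2 h RT; fluorescence intensity read.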
Estrogen receptor beta (Homo sapiens), sequence (Q92731 whole entry, looked up): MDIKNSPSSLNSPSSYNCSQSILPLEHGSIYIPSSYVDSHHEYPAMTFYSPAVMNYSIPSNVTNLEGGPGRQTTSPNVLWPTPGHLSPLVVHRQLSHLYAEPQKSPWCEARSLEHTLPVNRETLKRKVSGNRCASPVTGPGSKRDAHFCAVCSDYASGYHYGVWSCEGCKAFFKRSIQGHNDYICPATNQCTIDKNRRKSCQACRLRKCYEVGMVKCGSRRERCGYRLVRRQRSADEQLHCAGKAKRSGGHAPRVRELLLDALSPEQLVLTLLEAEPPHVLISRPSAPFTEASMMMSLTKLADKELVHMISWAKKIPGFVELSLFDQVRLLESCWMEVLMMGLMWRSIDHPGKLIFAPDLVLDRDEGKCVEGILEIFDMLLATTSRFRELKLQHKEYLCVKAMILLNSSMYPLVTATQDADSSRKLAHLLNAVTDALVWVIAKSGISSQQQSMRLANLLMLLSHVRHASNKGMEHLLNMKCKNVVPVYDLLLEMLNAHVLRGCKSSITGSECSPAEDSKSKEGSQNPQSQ
(In general: Quantitative high-throughput screening tests each substance at several concentrations.)

Assay [2] shares this target. In words: qHTS assay to identify small molecule antagonists of the estrogen receptor beta (ER-beta) signaling pathway (AID 1259378; active = well fitted inhibition curve with a large enough effect in the signal ratio in the repeat runs, not every such curve was filed as active; the % refers to the signal ratio; note: potency is the fitted concentration of half-maximal effect). The method in brief: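 Antagonist mode: compounds added to beta-lactamase reporter HEK293T ER-beta-UAS cells stimulated with E2 (1nM final), 16 hr at 37C. LiveBLAzer B/G FRET substrate, 2 hours room temperature, fluorescence read-out.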

Assay [3] is described as follows: qHTS assay to identify small molecule agonists of the androgen receptor (AR) signaling pathway in the presence of an antagonist - cell viability counter screen (AID 1259379).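 Note: MDA-kb2 human breast cancer cells carrying an MMTV luciferase reporter; series mostly up to about 92 µM; nearly all actives have a fitted effect of over 25% in size.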 In a few lines:
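Seed MDA-kb2 at 3,000 cells/well; incubate 5 hr, 37C, 0% CO2. Add nilutamide to 3.0uM final, then pin compounds at 15 concentrations. Incubate 16 hr. Add CellTiter-Fluor at 15 hr, read fluorescence after 1 hr.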

Assay [4] in a line: qHTS assay to identify small molecule agonists of the estrogen receptor beta (ER-beta) signaling pathway - cell viability counter screen (AID 1259380). Note: nearly all actives have a fitted effect of over 30% in size. Note: potency is the fitted concentration of half-maximal effect. The method in brief: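 CellTiter-Glo read, 30 min RT, same wells as bla assay; cells ER-beta-UAS-bla HEK293T; 16 hr compound, 37C; medium 2% charcoal-stripped FBS.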
Assay [5] is described as follows: qHTS assay to identify small molecule antagonists of the estrogen receptor beta (ER-beta) signaling pathway - cell viability counter screen (AID 1259382).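 For activity change, negative = cytotoxicity: HEK293T cells carrying ER-beta-UAS-bla reporter stimulated with estradiol; series mostly up to about 92 µM.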 Note: nearly all actives have a fitted effect of over 55% in size. Note: potency is the fitted concentration of half-maximal effect. In a few lines: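 In this multiplexed counter screen, cells were seeded at 2,000 per well in medium with 2% charcoal-stripped FBS and incubated 6 hr before compound and 1nM final E2 were added. Sixteen hours later, ATP-based luminescence reported viability.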

Assay [6] concerns the target Estrogen receptor (Homo sapiens) (UniProt P03372). The assay can be described thus: qHTS assay to identify small molecule agonists of the estrogen receptor alpha (ER-alpha) signaling pathway in the presence of an antagonist (AID 1259383; calls by dose curve; note: top concentration of the series differs between compounds; nearly all actives have a fitted effect of over 15% in size). The method in brief: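 Stably transfected VM7Luc4E2 reporter cells, kept 5 days in charcoal-stripped serum, received ICI-182,780 at 10.0nM final before compound addition. Following 22hr incubation at 37C and 5% CO2, luciferase signal was read by luminescence.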

Assay [7] can be described thus: qHTS assay to identify small molecule agonists of the estrogen receptor alpha (ER-alpha) signaling pathway in the presence of an antagonist - cell viability counter screen (AID 1259386).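 Note: series mostly up to about 92 µM; cells exposed to compounds for 22 h at 37 °C before the viability read; nearly all actives have a fitted effect of over 30% in size.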 The method in brief:
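Viability counter screen using VM7Luc4E2 (full-length ER-alpha, four ERE-luciferase). The cells were treated with compounds alongside ICI-182,780 10.0nM for 22hr, and live-cell protease fluorescence was quantified with CellTiter-Fluor.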

In assay [8] the target is Thyrotropin receptor (Homo sapiens) (UniProt P16473). In words: qHTS assay to identify small molecule antagonists of the thyroid stimulating hormone receptor (TSHR) signaling pathway (AID 1259385; calls by dose curve; note: nearly all actives have a fitted effect of over 20% in size). In a few lines: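 Antagonist mode: compound-treated TSHR-expressing HEK293 cells were stimulated with 1.5 ng/mL TSH (final) in presence of Ro20-1724 for 30 min at RT. HTRF cAMP detection after 1 h; each compound tested at 15 concentrations, triplicate.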
Thyrotropin receptor (Homo sapiens), sequence (P16473 whole entry, looked up): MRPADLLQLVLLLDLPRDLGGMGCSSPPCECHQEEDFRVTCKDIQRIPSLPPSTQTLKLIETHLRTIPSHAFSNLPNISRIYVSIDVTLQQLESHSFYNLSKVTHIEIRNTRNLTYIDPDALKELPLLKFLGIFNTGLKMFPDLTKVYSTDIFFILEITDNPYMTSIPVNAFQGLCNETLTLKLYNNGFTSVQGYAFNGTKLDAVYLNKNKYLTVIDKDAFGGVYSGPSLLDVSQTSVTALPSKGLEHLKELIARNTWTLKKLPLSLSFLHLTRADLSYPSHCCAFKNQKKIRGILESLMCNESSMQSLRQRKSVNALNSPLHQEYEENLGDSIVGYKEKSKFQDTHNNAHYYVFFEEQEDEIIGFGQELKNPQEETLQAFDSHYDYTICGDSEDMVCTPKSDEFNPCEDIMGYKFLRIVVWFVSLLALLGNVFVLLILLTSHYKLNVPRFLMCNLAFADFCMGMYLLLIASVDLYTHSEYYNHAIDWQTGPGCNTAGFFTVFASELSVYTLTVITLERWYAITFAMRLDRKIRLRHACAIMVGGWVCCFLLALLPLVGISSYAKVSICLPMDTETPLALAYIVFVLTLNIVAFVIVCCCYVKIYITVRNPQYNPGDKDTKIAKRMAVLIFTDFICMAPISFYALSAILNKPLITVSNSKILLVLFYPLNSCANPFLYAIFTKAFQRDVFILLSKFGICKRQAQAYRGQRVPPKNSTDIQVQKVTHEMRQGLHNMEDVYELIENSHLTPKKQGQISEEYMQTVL

Assay [9] can be described thus: qHTS assay to identify small molecule agonists or antagonists of the thyroid stimulating hormone receptor (TSHR) signaling pathway - wild type cell line counter screen (AID 1259384; calls by dose curve). In a few lines: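 Counter screen in untransfected Hek293: compounds (15-point titration, triplicate) plus phosphodiesterase inhibitor Ro20-1724 added after 18 h plating; 30 min RT. Intracellular cAMP via competitive d2/cryptate immunoassay, 1 h incubation.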

In assay [10] the target is Androgen receptor (Homo sapiens) (UniProt P10275). The assay can be described thus: qHTS assay to identify small molecule agonists of the androgen receptor (AR) signaling pathway in the presence of an antagonist (AID 1259381; calls by dose curve; note: nearly all actives have a fitted effect of over 15% in size). In a few lines: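 Test compounds at 15 concentrations were incubated for 16hr with MDA-kb2 reporter cells in presence of 3.0uM nilutamide (final). Signal: ONE-Glo luciferase luminescence.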
Androgen receptor (Homo sapiens), sequence (P10275 whole entry, looked up): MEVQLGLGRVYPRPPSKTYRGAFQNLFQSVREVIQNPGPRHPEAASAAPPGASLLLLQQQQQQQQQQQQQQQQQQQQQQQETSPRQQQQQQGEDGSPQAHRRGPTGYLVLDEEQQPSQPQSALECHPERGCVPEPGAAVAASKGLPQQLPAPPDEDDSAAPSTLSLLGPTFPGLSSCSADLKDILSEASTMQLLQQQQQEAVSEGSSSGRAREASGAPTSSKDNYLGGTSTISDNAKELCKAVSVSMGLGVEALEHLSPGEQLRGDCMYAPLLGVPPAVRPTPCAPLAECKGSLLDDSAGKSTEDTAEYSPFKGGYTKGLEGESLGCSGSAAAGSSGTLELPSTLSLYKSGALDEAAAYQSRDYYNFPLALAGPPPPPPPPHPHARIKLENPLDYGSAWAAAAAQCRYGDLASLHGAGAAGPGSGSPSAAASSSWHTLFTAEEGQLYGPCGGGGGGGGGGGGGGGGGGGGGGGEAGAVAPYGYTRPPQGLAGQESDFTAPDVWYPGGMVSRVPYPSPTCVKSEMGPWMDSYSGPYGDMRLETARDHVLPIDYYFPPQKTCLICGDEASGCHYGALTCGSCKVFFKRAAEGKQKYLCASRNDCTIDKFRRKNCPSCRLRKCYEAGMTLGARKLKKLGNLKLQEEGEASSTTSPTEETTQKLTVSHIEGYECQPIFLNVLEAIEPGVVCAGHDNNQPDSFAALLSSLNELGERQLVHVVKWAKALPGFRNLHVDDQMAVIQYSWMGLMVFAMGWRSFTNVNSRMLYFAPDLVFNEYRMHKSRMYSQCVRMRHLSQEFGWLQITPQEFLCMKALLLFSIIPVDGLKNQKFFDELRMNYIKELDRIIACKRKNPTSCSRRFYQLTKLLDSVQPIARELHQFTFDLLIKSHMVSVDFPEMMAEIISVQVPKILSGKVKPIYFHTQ

Several values for one entry are separate records, joined by “and”; a condition that tells them apart may be missing. Identical values can stand only once. Records with an inconclusive call do not appear. Activity calls are given as the source filed them. Unless noted, calls come from the whole dose curve; as a rule, active = well fitted curve in the direction sought with a large enough effect in the repeat runs; inconclusive = weak or mixed curves; inactive = no such curve, though single readings can be large; an effect the other way counts as inactive or inconclusive.
% is set by controls: 0 for no effect and ±100 for the full control effect.

Estrogen receptor (Homo sapiens), sequence (P03372 whole entry, looked up): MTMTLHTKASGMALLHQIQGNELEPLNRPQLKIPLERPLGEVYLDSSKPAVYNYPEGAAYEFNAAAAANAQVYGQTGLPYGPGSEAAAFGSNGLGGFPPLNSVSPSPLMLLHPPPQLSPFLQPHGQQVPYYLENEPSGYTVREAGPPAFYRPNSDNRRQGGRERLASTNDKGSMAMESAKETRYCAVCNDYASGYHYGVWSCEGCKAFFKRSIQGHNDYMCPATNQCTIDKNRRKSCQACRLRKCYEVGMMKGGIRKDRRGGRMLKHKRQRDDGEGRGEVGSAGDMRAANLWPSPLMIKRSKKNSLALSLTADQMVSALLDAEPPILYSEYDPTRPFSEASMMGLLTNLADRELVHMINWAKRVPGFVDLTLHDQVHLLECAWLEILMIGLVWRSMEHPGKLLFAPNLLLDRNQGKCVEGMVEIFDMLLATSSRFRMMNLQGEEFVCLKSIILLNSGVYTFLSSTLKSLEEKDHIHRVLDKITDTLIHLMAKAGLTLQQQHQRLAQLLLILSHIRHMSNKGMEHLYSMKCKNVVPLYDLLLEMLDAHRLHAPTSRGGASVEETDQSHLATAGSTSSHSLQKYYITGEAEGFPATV

As to `C=CC(=O)NCOCCCC`, the Potency result in assay [1], in assay [2], in assay [3], in assay [4], in [5] and in [6] was “inactive” in each case. In addition, the Potency result in assay [7] was “inactive”.
Consider `OCCOCCOCCOCCOCCO`, for which the Potency entry in assay [1], in assay [2], in [3], in assay [4], in [5] and in assay [8] was “inactive” each time. In assay [7], the Potency result was “inactive”.
As for `CC(=O)CC(=O)N(C)C`, the Potency entry in assay [1], in [2], in assay [3], in assay [4], in assay [5] and in assay [6] was “inactive” in each case. Also, the Potency result in assay [8] and in assay [7] was “inactive” in each case.
Regarding `COC(=O)/C=C\C(=O)OC`, the Potency entry in assay [1], in [2], in [3], in [4], in assay [5] and in [9] was “inactive” in each case. Besides, the Potency result in assay [8] and in [7] was “inactive” each time.
Take `O=C1C(N(CO)C(=O)NCO)N(CO)C(=O)N1CO` (stereo not drawn): the Potency result in assay [1], in [2], in assay [3], in assay [4], in assay [5] and in assay [6] was “inactive” each time. The Potency entry in assay [8] and in assay [7] was “inactive” in each case.
With `O=C(Cl)c1ccc(C(=O)Cl)cc1`, the Potency result in assay [1], in [2], in assay [3], in [4], in [5] and in [6] was “inactive” each time. Further, the Potency entry in [8] and in assay [7] was “inactive” each time.
In the case of `CO[Si](CCCNCCN)(OC)OC`, the Potency entry in assay [1], in [2], in assay [3], in assay [4], in assay [5] and in assay [9] was “inactive” throughout. Besides, the Potency entry in assay [8] and in assay [7] was “inactive” each time. The result in [10] was inactive.
As to `N#CCC(=O)O`, the Potency entry in assay [1], in assay [2], in assay [3], in assay [4], in assay [5] and in [6] was “inactive” in each case. The Potency result in [8] and in assay [7] was “inactive” in each case.
Take `O=C1CCCCCCCCCCC1`: the Potency result in [1], in assay [2], in assay [3], in assay [4], in assay [5] and in [6] was “inactive” in each case. Moreover, the Potency result in [8] and in [7] was “inactive” in each case.
As for `CC(CN1c2ccccc2Sc2ccccc21)N(C)C` (stereo not drawn), the Potency entry in assay [1], in assay [3], in assay [9], in assay [8] and in [7] was “inactive” throughout. Moreover, the Potency in assay [2] was 43.3 µM (active) and 29.8 µM (active); in assay [4] it was 49.1 µM (active) and 24.3 µM (active) and 23.7 µM (active); in [5] it was 24.6 µM (active) and 21.7 µM (active) and 16.8 µM (active).
`NC1CCCCC1N` (stereo not drawn): the Potency result in [1], in assay [2], in assay [3], in assay [4], in assay [5] and in assay [8] was “inactive” throughout. Besides, in assay [7], the Potency entry was “inactive”.
`CS(=O)(=O)c1ccc(Cl)cc1`: the Potency entry in assay [1], in assay [2], in assay [3], in [4], in assay [5] and in assay [8] was “inactive” throughout. Moreover, in assay [7], the Potency entry is “inactive”.
Regarding `CCCCCCCCO`, the Potency entry in assay [1], in [2], in assay [3], in assay [4], in assay [5] and in assay [6] was “inactive” each time. Further, the Potency result in assay [9], in assay [8] and in assay [7] was “inactive” each time.
As to `COc1cc(NC(=O)CC(C)=O)c(OC)cc1Cl`, the Potency result in [1], in assay [2], in assay [3], in assay [4], in assay [5] and in assay [6] was “inactive” each time. Moreover, the Potency result in assay [9], in [8] and in assay [7] was “inactive” throughout.
`O=C(O)Cc1c[nH]c2ccccc12`: the Potency result in assay [1], in [2], in [3], in assay [4], in assay [5] and in [9] was “inactive” each time. The Potency entry in assay [8] and in [7] was “inactive” each time.
For the molecule `CCN(CC)CCNC(=O)c1ccc(N)cc1`, the Potency entry in assay [1], in assay [2], in assay [3], in [4], in [5] and in [9] was “inactive” throughout. Also, the Potency result in assay [8] and in assay [7] was “inactive” throughout.
In the case of `CC/C=C(\C(=O)N[C@@H]1C(=O)N2C(C(=O)OCOC(=O)C(C)(C)C)=C(COC(N)=O)CS[C@H]12)c1csc(N)n1`, the Potency entry in assay [1], in [2], in assay [3], in [4], in assay [5] and in assay [6] was “inactive” throughout. Besides, the Potency result in assay [8] and in assay [7] was “inactive” throughout.
Consider `CCCCCCCCC(=O)O`, for which the Potency result in assay [1], in [2], in [3], in assay [4], in [5] and in assay [6] was “inactive” each time. Also, the Potency entry in assay [9], in assay [8] and in [7] was “inactive” in each case.
As to `CCc1cccc(CC)c1N`, the Potency entry in assay [1], in assay [2], in assay [3], in [4], in assay [5] and in assay [6] was “inactive” in each case. For the same molecule, the Potency entry in [9], in [8] and in assay [7] was “inactive” throughout. Further, the outcome in [10] was inactive.
Take `COc1c2ccoc2cc2oc(=O)ccc12`: the Potency result in assay [1], in assay [2], in [3], in [4], in assay [5] and in assay [6] was “inactive” throughout. In addition, the Potency result in [9], in [8] and in assay [7] was “inactive” each time.
With `C=CC(C)(C)C`, the Potency result in assay [1], in assay [2], in assay [3], in assay [4], in assay [5] and in assay [6] was “inactive” throughout. Moreover, the Potency entry in assay [9], in [8] and in assay [7] was “inactive” in each case.
As for `OCC(CO)(CO)CO`, the Potency result in assay [1], in assay [2], in assay [3], in assay [4], in [5] and in assay [6] was “inactive” throughout. Besides, the Potency result in assay [9], in [8] and in [7] was “inactive” in each case.
With `CCCCCCCCCCCCCC(=O)O`, the Potency entry in assay [1], in assay [2], in [3], in [5], in [6] and in [9] was “inactive” throughout. The Potency result in [8] and in assay [7] was “inactive” in each case. The Potency in assay [4] is 43.1 µM (active) and 61.1 µM (active).
Take `CCCCCCCCCCCC(=O)N(C)CC(=O)O`: the Potency entry in assay [1], in assay [3], in [5], in [6], in assay [8] and in [7] was “inactive” each time. Further, in [2], the activity, negative = inhibition is 1.54% [at 8.39 µM] (inactive). Besides, the activity change, negative = cytotoxicity in assay [4] is -3.5% [at 8.39 µM] (inactive).
